Results as given in PubChem BioAssay AID1159580 (chemical genetic matrix, 2015).
Values joined by “and” are separate entries in the source; they are usually repeats but may differ in a detail not shown here. Identical values can stand only once. Screen size: about 5,500 compounds; about 2,000 (36%) were called active. Not shown: some 18% with an inconclusive outcome. No stated cut-off is given here; in the data, active means normalized growth mostly below about 0.91 (no sharp cut-off); inconclusive means no clear call, values can overlap the other calls; inactive means mostly above about 0.92. This is one part of the list.

Assay: chemical genetic growth profiling, strain panel (AID 1159580);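 further: tested at 20 µM; growth read once vehicle control cultures reached saturation at 30 °C; 1 = growth at the plate median or of vehicle wells; lower values mean less growth of the strain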
Details: S. cerevisiae deletion strains, growth OD

Measured: normalized growth

CC(=O)C1CCC2C3CCC4C[C@H](O)CCC4(C)C3C[C@H](O)C12C (some centres not stated)
inactive: locus YAL013W, strain DEP1, active compounds read low 1.03 | locus YAL021C, strain ccr4, active compounds read low 0.96 | locus YAL026C, strain drs2, active compounds read low 0.984 | locus YAL030W, strain snc1, active compounds read low 0.971 | locus YBL061C, strain skt5, active compounds read low 0.989 | locus YBR009C, strain hhf1, active compounds read low 0.963 | locus YBR021W, strain FUR4, active compounds read low 1.02 | locus YBR023C, strain chs3, active compounds read low 0.989 | locus YBR171W, strain sec66, active compounds read low 0.961 | locus YBR229C, strain ROT2, active compounds read low 1.03 | locus YBR231C, strain swc5, active compounds read low 0.993 | locus YBR279W, strain paf1, active compounds read low 0.98 | locus YCL011C, strain gbp2, active compounds read low 0.957 | locus YCL016C, strain dcc1, active compounds read low 0.97 | locus YCL029C, strain bik1, active compounds read low 1 | locus YCL069W, strain vba3, active compounds read low 0.968 | locus YCR088W, strain abp1, active compounds read low 0.972 | locus YDL005C, strain med2, active compounds read low 0.971 | locus YDL035C, strain GPR1, active compounds read low 1.09 | locus YDL040C, strain nat1, active compounds read low 0.982 | locus YDL074C, strain BRE1, active compounds read low 1.16 | locus YDL101C, strain DUN1, active compounds read low 1.02 | locus YDL134C, strain PPH21, active compounds read low 1.05 | locus YDL185W, strain tfp1, active compounds read low 0.999 | locus YDL192W, strain arf1, active compounds read low 1.02 | locus YDR001C, strain nth1, active compounds read low 0.956 | locus YDR069C, strain doa4, active compounds read low 0.945 | locus YDR101C, strain arx1, active compounds read low 1.01 | locus YDR137W, strain rgp1, active compounds read low 0.966 | locus YDR150W, strain NUM1, active compounds read low 1.04 | locus YDR159W, strain sac3, active compounds read low 0.982 | locus YDR162C, strain NBP2, active compounds read low 1.04 | locus YDR195W, strain ref2 0.956 | locus YDR297W, strain sur2, active compounds read low 0.976 | locus YDR318W, strain mcm21, active compounds read low 1.02 | locus YDR334W, strain swr1, active compounds read low 0.962 | locus YDR335W, strain msn5, active compounds read low 0.982 | locus YDR388W, active compounds read low 1.01 | locus YDR392W, strain spt3, active compounds read low 0.978 | locus YDR502C, strain sam2, active compounds read low 1.01 | locus YEL003W, strain gim4, active compounds read low 0.979 | locus YEL037C, strain rad23, active compounds read low 0.972 | locus YEL061C, strain CIN8 (second series), active compounds read low 0.973 | locus YEL061C, strain CIN8, active compounds read low 1.03 | locus YER015W, strain faa2, active compounds read low 0.968 | locus YER016W, strain bim1, active compounds read low 0.971 | locus YER110C, active compounds read low 0.987 | locus YER111C, strain swi4, active compounds read low 0.978 | locus YER155C, strain BEM2 (second series), active compounds read low 0.979 | locus YER155C, strain BEM2, active compounds read low 1.02 | locus YER167W, strain BCK2, active compounds read low 1.02 | locus YFR010W, strain ubp6, active compounds read low 0.975 | locus YGL078C, strain dbp3, active compounds read low 0.995 | locus YGL086W, strain mad1, active compounds read low 1.01 | locus YGL167C, strain pmr1, active compounds read low 0.96 | locus YGL173C, strain kem1, active compounds read low 0.965 | locus YGL227W, strain vid30, active compounds read low 0.972 | locus YGL240W, strain doc1, active compounds read low 0.984 | locus YGL248W, strain PDE1, active compounds read low 1.08 | locus YGL253W, strain hxk2, active compounds read low 0.963 | locus YGR078C, strain PAC10, active compounds read low 1.07 | locus YGR135W, strain pre9, active compounds read low 0.998 | locus YGR252W, strain gcn5, active compounds read low 1.06 | locus YHR013C, strain ard1, active compounds read low 0.942 | locus YHR027C, strain rpn1, active compounds read low 0.971 | locus YHR030C, strain SLT2, active compounds read low 1.01 | locus YHR079C, strain IRE1 (second series), active compounds read low 1.01 | locus YHR079C, strain IRE1, active compounds read low 1.02 | locus YHR094C, strain hxt1, active compounds read low 1 | locus YHR129C, strain ARP1, active compounds read low 1.04 | locus YHR142W, strain chs7, active compounds read low 0.953 | locus YHR200W, strain rpn10, active compounds read low 1.01 | locus YIL066C, strain RNR3, active compounds read low 1.04 | locus YIL073C, strain SPO22, active compounds read low 1.12 | locus YIL125W, strain kgd1, active compounds read low 1.01 | locus YIR030C, strain dcg1, active compounds read low 1.01 | locus YJL092W, strain hpr5, active compounds read low 0.964 | locus YJL095W, strain BCK1 (second series), active compounds read low 0.961 | locus YJL095W, strain BCK1, active compounds read low 1.07 and 1.01 | locus YJL115W, strain asf1, active compounds read low 0.963 | locus YJL129C, strain trk1, active compounds read low 0.968 | locus YJL134W, strain LCB3, active compounds read low 1.01 | locus YJL154C, strain vps35, active compounds read low 0.968 | locus YJL164C, strain tpk1, active compounds read low 0.96 | locus YJL166W, strain qcr8, active compounds read low 0.975 | locus YJL168C, strain set2, active compounds read low 0.987 | locus YJL187C, strain SWE1 (second series), active compounds read low 1.04
